This is a sample that favours compounds with a hit; in the whole collection about 10% have one here.
NS1 function inh: qHTS Assay for Inhibitors of Influenza NS1 Protein Function; AID 2326, 2010; Potency, µM (doses to about 46.1 µM), for inactives: at the top dose activity, positive = more growth; actives 0.4% (n = 270,000); calls by dose curve; also: actives are rising curves; nearly all actives have a fitted effect of over 50% in size
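In this qHTS, NS1 from influenza A is expressed in budding yeast, where it slows growth. Cells are switched from glucose to 2% galactose medium (pH 6.0, -URA), treated with compound, and growth recovery is read at OD600.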
Pf growth 48h: Primary qHTS for delayed death inhibitors of the malarial parasite plastid, 48 hour incubation. P. falciparum luciferase growth in erythrocytes, 48 h. Potency, µM (highest dose often 28.7 µM), inactives show at the top dose activity change, negative = inhibition, most hits filed as inhibitors. actives 5.9% (n = 310,000). AID 504832, 2011; also: % is scaled to controls: 0 for no effect and ±100 for the full control effect
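Luminescence readout; reporter = integrated firefly luciferase in P. falciparum. RBC culture at 2% hematocrit, 0.1% parasitemia final, 37 C/5% CO2; decreased signal taken as growth inhibition.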
SARS PLpro yeast: qHTS of Yeast-based Assay for SARS-CoV PLP | Potency, µM (top dose mostly 32.9 µM), inactives show at the highest dose activity, positive = growth rescue, usual class: activators | AID 485353, 2010 | S. cerevisiae expressing SARS-CoV PLpro, growth rescue | actives 0.19% (n = 330,000); calls by dose curve; also: 0% is about no effect; nearly all actives have a fitted effect of over 55% in size
Pf growth 96h: Primary qHTS for delayed death inhibitors of the malarial parasite plastid, 96 hour incubation; P. falciparum luciferase reporter growth, 96 h; Potency, µM (titrated, usually from 28.7 µM), for the others: at the highest dose activity change, negative = inhibition, most hits filed as inhibitors; actives 6.9% (n = 320,000); AID 504834, 2011; also: % is scaled to controls: 0 for no effect and ±100 for the full control effect
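Cell-based qHTS: luciferase-tagged P. falciparum in erythrocytes (2% hematocrit, 0.05% parasitemia final) incubated with compounds for 96 hours, 37 C, 5% CO2; luciferase detection reagent then added and luminescence measured.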
Starred values were filed as active, the others as inactive; [ ] = remark or other dose. Unless noted, calls follow the shape of the dose curve; as a rule, active = well fitted inhibition curve with a large enough effect; inconclusive = small, poorly fitted or top-dose-only effect, or another doubt; inactive = no such curve, though single readings can be large or run the other way. Potency is read from the fitted curve at half-maximal effect.

Results for CCN(CC)C(=O)CSc1nc2c(sc(=S)n2-c2ccccc2)c(=O)n1-c1ccccc1OC ?
NS1 function inh: 15%; Pf growth 48h: 8.3µM*; SARS PLpro yeast: -1%; Pf growth 96h: 0%

What do the screens show for `CCn1cnc2c([N+](=O)[O-])c(NS(=O)(=O)c3ccc(C)cc3)ccc21`?
Pf growth 48h: 9%; SARS PLpro yeast: 27%; Pf growth 96h: inconclusive

How did O=C(Nc1ccc(C(F)(F)F)cc1)c1cc(-c2cccnc2)nc2ccc(Br)cc12 do in these assays?
NS1 function inh: 1%; Pf growth 48h: 0.37µM*; SARS PLpro yeast: 7%; Pf growth 96h: inconclusive

How did Cc1nn(CC(=O)NCCC2=CCCCC2)c(C)c1[N+](=O)[O-] do in these assays?
Pf growth 48h: inconclusive; SARS PLpro yeast: 4%; Pf growth 96h: 13%

How did C/C(=N/NC(=O)c1cc(O)c(O)c(O)c1)c1ccc([N+](=O)[O-])cc1 do in these assays?
Pf growth 48h: 9.3µM*; SARS PLpro yeast: 0%; Pf growth 96h: 33%

How did CC(CCn1cccn1)NC(=O)c1cc(COc2ccc(F)cc2Cl)on1 (stereo not drawn) do in these assays?
NS1 function inh: -2%; Pf growth 48h: 44%; SARS PLpro yeast: -1%; Pf growth 96h: 10µM*

Results for CCN1CCc2c(C#N)c(N3CCCCC3)nc(NCc3ccccc3)c2C1 ?
NS1 function inh: -12%; Pf growth 48h: inconclusive; Pf growth 96h: 2.6µM*

What do the screens show for `CC(C)(C)c1ccc(C(=O)N2CCCCCC2=O)cc1`?
NS1 function inh: 0%; Pf growth 48h: 5.2µM*; SARS PLpro yeast: 9%; Pf growth 96h: 6%

Results for COc1nc(-c2ccccc2)ccc1-c1noc(-c2cccnc2)n1 ?
NS1 function inh: -10%; Pf growth 48h: 0%; SARS PLpro yeast: 14%; Pf growth 96h: 0%

How did COc1ccc(N(C(=O)c2snc(C(N)=O)c2N)C(C(=O)NCc2ccc(F)cc2)c2ccc(O)cc2)cc1 (stereo not drawn) do in these assays?
NS1 function inh: 10%; Pf growth 48h: 0%; SARS PLpro yeast: 6%; Pf growth 96h: inconclusive

What do the screens show for `COc1ccc(-c2cc(OC)c3c(C)oc(C)c3c(=O)c2)cc1OC`?
NS1 function inh: -7%; Pf growth 48h: 4.7µM*; SARS PLpro yeast: -27%; Pf growth 96h: 29%

What do the screens show for `O=C(CN1C(=O)S/C(=C\c2cccs2)C1=O)Nc1ccc(C(=O)O)c(O)c1`?
NS1 function inh: 7%; Pf growth 48h: -4%; SARS PLpro yeast: 1%; Pf growth 96h: 2%

What do the screens show for `O=C(NCc1cc([N+](=O)[O-])ccc1O)c1cccnc1Sc1ccccc1`?
NS1 function inh: -10%; Pf growth 48h: inconclusive; SARS PLpro yeast: -1%; Pf growth 96h: 12µM*

How did Cc1cc(OC(=O)c2cccc(Br)c2)c([N+](=O)[O-])c(=O)[nH]1 do in these assays?
NS1 function inh: -26%; Pf growth 48h: 12%; SARS PLpro yeast: 2%; Pf growth 96h: 101%

What do the screens show for `COc1ccccc1Nc1nc(NCCC(C)C)nc(N)c1[N+](=O)[O-]`?
NS1 function inh: 4%; Pf growth 48h: 3.7µM*; SARS PLpro yeast: 0%; Pf growth 96h: inconclusive

Results for CCOc1cc(C(=O)Nc2ccncc2)cc(OCC)c1OCC ?
NS1 function inh: 3%; Pf growth 48h: 5.2µM*; SARS PLpro yeast: 0%; Pf growth 96h: inconclusive

What do the screens show for `O=C(c1ccc(F)cc1)C1CCN(CCn2c(=S)[nH]c3ccccc3c2=O)CC1`?
Pf growth 48h: 3.8µM*; SARS PLpro yeast: 8%; Pf growth 96h: 4.3µM*

What do the screens show for `CCn1c(=O)n(CC)c2cc(N3CCCC3)c(NC(=O)c3ccccc3)cc21`?
NS1 function inh: -5%; Pf growth 48h: -15%; SARS PLpro yeast: -13%; Pf growth 96h: inconclusive

What do the screens show for `CCOC(=O)N1CCN(c2c(NCCCN3CCCCCC3)c(=O)c2=O)CC1`?
NS1 function inh: 3%; SARS PLpro yeast: -2%; Pf growth 96h: 10µM*

Results for CCCN1CNC(=S)N(c2ccc(C(=O)OCC)cc2)C1 ?
NS1 function inh: 7%; Pf growth 48h: 18%; SARS PLpro yeast: 5%; Pf growth 96h: inactive

What do the screens show for `CC(=O)Nc1ccc(NC(=O)CCn2nnc3ccccc32)cc1`?
NS1 function inh: -5%; Pf growth 48h: 9.3µM*; SARS PLpro yeast: -1%; Pf growth 96h: -3%

What do the screens show for `CC(=C\c1ccccc1)/C=C1/SC(=S)N(CCCC(=O)O)C1=O`?
NS1 function inh: -7%; Pf growth 48h: 8.3µM*; SARS PLpro yeast: 1%; Pf growth 96h: inconclusive

What do the screens show for `CCOc1ccc(NC(=O)c2ccncc2)cc1`?
NS1 function inh: -2%; Pf growth 48h: 46%; SARS PLpro yeast: 0%; Pf growth 96h: inconclusive

What do the screens show for `COC(=O)c1[nH]c2ccccc2c1Sc1ccccc1`?
NS1 function inh: 7%; Pf growth 48h: -11%; SARS PLpro yeast: -1%; Pf growth 96h: -14%

What do the screens show for `O=C(NC1CCCC1)C(c1ccccn1)N(C(=O)c1csnn1)c1ccccc1F` (stereo not drawn)?
NS1 function inh: -5%; Pf growth 48h: -1%; SARS PLpro yeast: 0%; Pf growth 96h: 15%

What do the screens show for `Cc1ccc(S(=O)(=O)n2cnc3ccccc32)cc1[N+](=O)[O-]`?
NS1 function inh: 9%; Pf growth 48h: 17%; SARS PLpro yeast: -1%; Pf growth 96h: -11%

Results for CC(NCC(=O)Nc1ccccc1C(=O)NC1CC1)c1cccc(Cl)c1 (stereo not drawn) ?
Pf growth 48h: inconclusive; SARS PLpro yeast: -1%; Pf growth 96h: 0%

How did COc1ccc(NC2c3ccccc3C(=O)N2c2cccnc2)cc1 (stereo not drawn) do in these assays?
NS1 function inh: 1%; Pf growth 48h: inconclusive; SARS PLpro yeast: 2%; Pf growth 96h: 10µM*

Results for CCCCn1c(NC(=O)c2ccc(Br)o2)c(C(=O)OCC)c2nc3ccccc3nc21 ?
NS1 function inh: 23%; Pf growth 48h: inconclusive; SARS PLpro yeast: 4%; Pf growth 96h: -101%

What do the screens show for `COc1ccc2[nH]c(C)c(CCNCc3cc(OC)c4c(c3)OCO4)c2c1`?
Pf growth 48h: 7.4µM*; SARS PLpro yeast: 2%; Pf growth 96h: inconclusive

What do the screens show for `CNc1snc(C)c1C(=O)OC(C)C(=O)NCc1ccccc1` (stereo not drawn)?
Pf growth 48h: -1%; SARS PLpro yeast: 0%; Pf growth 96h: 11%

What do the screens show for `Cc1ccc(C)c(N2CC(C(=O)OCC(=O)Nc3cc(C)on3)CC2=O)c1` (stereo not drawn)?
NS1 function inh: 1%; Pf growth 48h: 1%; SARS PLpro yeast: 3%; Pf growth 96h: inconclusive
